Several values for one entry are separate records, joined by “and”; a condition that tells them apart may be missing. Equal values may be shown once. The campaign covered roughly 5,500 compounds. About 2,000 (36%) were called active. Inconclusive results (about 18%) are left out. No stated cut-off is given here; in the data, active means normalized growth mostly below about 0.91 (no sharp cut-off); inconclusive means no clear call, values can overlap the other calls; inactive means mostly above about 0.92. The list shows a part of the results.
Test: chemical genetic growth profiling, strain panel (AID 1159580);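 further: tested at 20 µM; growth read once vehicle control cultures reached saturation at 30 °C; 1 = growth at the plate median or of vehicle wells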
Settings: S. cerevisiae deletion strains, growth OD

Measured: normalized growth

CN1CCc2cccc3c2C1Cc1ccc(O)c(O)c1-3 (stereo not drawn)
active: locus YAL021C, strain ccr4, stronger effect = lower value 0.83 | locus YAL026C, strain drs2, stronger effect = lower value 0.862 | locus YAL030W, strain snc1, stronger effect = lower value 0.866 | locus YBL061C, strain skt5, stronger effect = lower value 0.865 | locus YBR023C, strain chs3, stronger effect = lower value 0.85 | locus YBR231C, strain swc5, stronger effect = lower value 0.785 | locus YBR279W, strain paf1, stronger effect = lower value 0.924 | locus YCL011C, strain gbp2, stronger effect = lower value 0.883 | locus YCL061C, strain MRC1 (second series), stronger effect = lower value 0.611 | locus YDR069C, strain doa4, stronger effect = lower value 0.573 | locus YDR297W, strain sur2, stronger effect = lower value 0.88 | locus YDR334W, strain swr1, stronger effect = lower value 0.873 | locus YDR363W, strain ESC2, stronger effect = lower value 0.823 | locus YDR392W, strain spt3, stronger effect = lower value 0.534 | locus YER015W, strain faa2, stronger effect = lower value 0.784 | locus YER155C, strain BEM2 (second series), stronger effect = lower value 0.861 | locus YFR010W, strain ubp6, stronger effect = lower value 0.882 | locus YGL173C, strain kem1, stronger effect = lower value 0.725 | locus YHR013C, strain ard1, stronger effect = lower value 0.818 | locus YHR027C, strain rpn1, stronger effect = lower value 0.826 | locus YHR142W, strain chs7, stronger effect = lower value 0.867 | locus YJL095W, strain BCK1 (second series), stronger effect = lower value 0.906 | locus YJL164C, strain tpk1, stronger effect = lower value 0.874 | locus YJL166W, strain qcr8, stronger effect = lower value 0.742 | locus YJL187C, strain SWE1, stronger effect = lower value 0.887
inactive: locus YAL013W, strain DEP1, stronger effect = lower value 1.01 | locus YAL040C, strain CLN3, stronger effect = lower value 0.989 | locus YBR009C, strain hhf1, stronger effect = lower value 0.929 | locus YBR021W, strain FUR4, stronger effect = lower value 1.01 | locus YBR171W, strain sec66, stronger effect = lower value 0.949 | locus YBR229C, strain ROT2, stronger effect = lower value 1.01 | locus YCL016C, strain dcc1, stronger effect = lower value 0.925 | locus YCL029C, strain bik1, stronger effect = lower value 0.995 | locus YCL069W, strain vba3, stronger effect = lower value 0.978 | locus YCR088W, strain abp1, stronger effect = lower value 0.986 | locus YDL005C, strain med2, stronger effect = lower value 1.02 | locus YDL035C, strain GPR1, stronger effect = lower value 1.04 | locus YDL040C, strain nat1, stronger effect = lower value 0.977 | locus YDL074C, strain BRE1, stronger effect = lower value 1.01 | locus YDL101C, strain DUN1, stronger effect = lower value 1.01 | locus YDL134C, strain PPH21, stronger effect = lower value 1.03 | locus YDL185W, strain tfp1, stronger effect = lower value 1 | locus YDL192W, strain arf1, stronger effect = lower value 0.997 | locus YDR001C, strain nth1, stronger effect = lower value 1.01 | locus YDR101C, strain arx1, stronger effect = lower value 0.973 | locus YDR137W, strain rgp1, stronger effect = lower value 0.996 | locus YDR159W, strain sac3, stronger effect = lower value 0.987 | locus YDR162C, strain NBP2, stronger effect = lower value 1.03 | locus YDR195W, strain ref2 1.02 | locus YDR318W, strain mcm21, stronger effect = lower value 0.992 | locus YDR335W, strain msn5, stronger effect = lower value 0.923 | locus YDR388W, stronger effect = lower value 0.993 | locus YDR502C, strain sam2, stronger effect = lower value 0.999 | locus YEL003W, strain gim4, stronger effect = lower value 0.942 | locus YEL037C, strain rad23, stronger effect = lower value 0.962 | locus YEL061C, strain CIN8 (second series), stronger effect = lower value 0.971 | locus YEL061C, strain CIN8, stronger effect = lower value 1.01 | locus YER002W, strain NOP16, stronger effect = lower value 0.982 | locus YER016W, strain bim1, stronger effect = lower value 0.979 | locus YER110C, stronger effect = lower value 0.985 | locus YER111C, strain swi4, stronger effect = lower value 0.996 | locus YER155C, strain BEM2, stronger effect = lower value 1 | locus YER167W, strain BCK2, stronger effect = lower value 1.03 | locus YGL078C, strain dbp3, stronger effect = lower value 0.983 | locus YGL086W, strain mad1, stronger effect = lower value 1 | locus YGL167C, strain pmr1, stronger effect = lower value 0.985 | locus YGL227W, strain vid30, stronger effect = lower value 1.02 | locus YGL240W, strain doc1, stronger effect = lower value 0.929 | locus YGL248W, strain PDE1, stronger effect = lower value 1.01 | locus YGL253W, strain hxk2, stronger effect = lower value 0.969 | locus YGR135W, strain pre9, stronger effect = lower value 1 | locus YGR229C, strain SMI1, stronger effect = lower value 1.02 | locus YGR252W, strain gcn5, stronger effect = lower value 1.01 | locus YHR030C, strain SLT2, stronger effect = lower value 1.01 and 1.02 | locus YHR079C, strain IRE1 (second series), stronger effect = lower value 0.994 | locus YHR079C, strain IRE1, stronger effect = lower value 1.05 | locus YHR094C, strain hxt1, stronger effect = lower value 0.99 | locus YHR129C, strain ARP1, stronger effect = lower value 1.01 | locus YHR200W, strain rpn10, stronger effect = lower value 0.997 | locus YIL066C, strain RNR3, stronger effect = lower value 1.03 | locus YIL073C, strain SPO22, stronger effect = lower value 1.03 | locus YIL125W, strain kgd1, stronger effect = lower value 0.989 | locus YIR030C, strain dcg1, stronger effect = lower value 1 | locus YJL092W, strain hpr5, stronger effect = lower value 0.979 | locus YJL095W, strain BCK1, stronger effect = lower value 0.998 and 1.04 | locus YJL115W, strain asf1, stronger effect = lower value 0.999 | locus YJL129C, strain trk1, stronger effect = lower value 1.07 | locus YJL134W, strain LCB3, stronger effect = lower value 1 | locus YJL154C, strain vps35, stronger effect = lower value 1.01 | locus YJL168C, strain set2, stronger effect = lower value 0.989 | locus YJL187C, strain SWE1 (second series), stronger effect = lower value 1.01 | locus YJR043C, strain POL32, stronger effect = lower value 1.03 | locus YJR066W, strain TOR1, stronger effect = lower value 0.989

Source: PubChem BioAssay AID1159580 (chemical genetic matrix, 2015)
